An excerpt weighted towards active compounds, which were near 21% of everything screened.
D3 ag: agonists of human D3 dopamine receptor | max activation, % | P35462 | actives 0.58% (n = 410,000) | D3R DiscoveRx beta-arrestin cells, luminescence, 90 min | AID 652048; in the data active = max activation above about 30%; also: 0% is about no effect
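Agonist-mode cell screen: cells plated at 1500/well and incubated overnight at 37 °C, then exposed to library compounds for 90 min at 37 °C. Detection reagent was added for 30–60 min at room temperature, and luminescence was read.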
ClpP mod: qHTS Assay for Activators of ClpP; purified B. subtilis ClpP, FRET peptide cleavage, 20 min; Potency, µM (doses to about 57.5 µM), without a hit: at the top dose activity change, negative = active; actives 1.9% (n = 340,000); AID 651965, 2013; active = well fitted falling curve with a large enough effect; inconclusive = small, poorly fitted or top-dose-only effect; inactive = no such curve, though single readings can be large or run the other way; also: potency is read from the fitted curve at half-maximal effect; the source files actives as falling curves though it sought activators and does not explain the sign; nearly all actives have a fitted effect of over 65% in size
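FRET quenching reversal measured ClpP activation: 10 microg/mL B. subtilis ClpP at pH 8 with the FRET-FV decapeptide, read at 430 nm after 320 nm excitation. The 20-min minus 0-min signal was scaled between DMSO/no-enzyme wells and ADEP (5.8 microM final).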
TDP1 cell CPT: growth inhibition of DT40 Tdp1-/-;hTDP1 cells with camptothecin (screen for TDP1 inhibitors); AID 686979; Potency, µM (highest dose often 46.2 µM), inactives show at the top dose activity change, negative = growth inhibition, hits mostly inhibitors; actives 12% (n = 420,000); chicken DT40 Tdp1-/-;hTDP1 cells + 20 nM CPT, ATP luminescence, 48 h; also: potency is read from the fitted curve at half-maximal effect; % is scaled to controls: 0 for no effect and ±100 for the full control effect; nearly all actives have a fitted effect of over 55% in size
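Chicken DT40 Tdp1-/- cells stably complemented with human TDP1 were seeded at 400 cells/well in medium containing 20 nM camptothecin, exposed to pin-transferred compounds, and grown at 37 °C for at least 48 hr. Viability was read as ATP luminescence.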
D3 antag: D3 dopamine receptor (human) antagonism; P35462; D3R cells, DiscoveRx beta-arrestin luminescence, antagonist mode; hits give low values; max response, negative = inhibition, %; actives 2.5% (n = 360,000); AID 652054; in the data active = max response below about -50%; inconclusive = no clear call, values can overlap the other calls; also: % is scaled to controls: 0 for no effect and ±100 for the full control effect
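Cells expressing the human receptor were seeded at 1500 cells/well, incubated overnight at 37 degrees C in 5% CO2, then exposed to library compounds with dopamine controls for 90 minutes at 37 degrees C before luminescent detection.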
TDP1 cell noCPT: qHTS for Inhibitors of human tyrosyl-DNA phosphodiesterase 1 (TDP1): qHTS in cells in absence of CPT; DT40 Tdp1-/- hTDP1 cells, no CPT, ATP luminescence, 48 h; Potency, µM (top dose mostly 46.2 µM), for the others: at the top dose activity change, negative = growth inhibition, most hits filed as inhibitors; actives 15% (n = 420,000); also: potency is read from the fitted curve at half-maximal effect; % is scaled to controls: 0 for no effect and ±100 for the full control effect; nearly all actives have a fitted effect of over 55% in size
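No-CPT arm: Tdp1-/-;hTDP1 DT40 cells (400/well) plus compounds, incubated ≥48 hr at 37 °C. Readout CellTiter-Glo luminescence.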
IL-1B inflam inh: inflammasome signaling inhibition, IL-1 beta readout. AID 743279. actives 4.7% (n = 360,000). THP-1 LPS/ATP IL-1B secretion, AlphaLISA, 16 h; hits give low values. activity change, % at 57.5 µM; in the data active = activity change below about -50%; inconclusive = mostly about -30% to -49%; also: % is scaled to controls: 0 for no effect and ±100 for the full control effect
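Secreted IL-1B measured by AlphaLISA bead assay after 16 h compound exposure of THP-1 cells; compounds (final up to 57.5 uM) added 1 h before LPS (250 ng/mL) and ATP (1.25 mM) stimulation; lower signal means less secretion.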
Starred values were filed as active, the others as inactive; u = inconclusive; x = no result shown. Unless noted, calls follow the shape of the dose curve; as a rule, active = well fitted inhibition curve with a large enough effect; inconclusive = small, poorly fitted or top-dose-only effect; inactive = flat fitted curve, though single readings scatter.

SMILES	D3 ag	ClpP mod	TDP1 cell CPT	D3 antag	TDP1 cell noCPT	IL-1B inflam inh
COc1cc(NC(=O)Cn2c(=O)cc(C)c3c(C)nn(-c4ccc(C)cc4)c32)cc(OC)c1	-16	u	-9%	x	-14%	x
C/C(O)=C\c1nc2ccccc2oc1=O	4	-2%	10µM*	0	7.3µM*	40
Cc1ccccc1NC(=O)CSc1cn[nH]n1	6	x	7%	7	3%	-2
CN(C)c1nc(N(C)C)nc(N(C#N)CN2C(=O)c3ccccc3S2(=O)=O)n1	5	0%	2%	-25	-5%	10
O=C(CN(Cc1ccccc1Cl)C(=O)CNS(=O)(=O)c1ccc(F)cc1)NCC1CCCO1 (centres undefined)	-8	x	-9%	-9	u	-9
Cc1nc2ccccn2c1C(=O)NNC(=S)Nc1ccc(Cl)cc1	-8	127%	u	-23	18µM*	13
CCCN1CNc2c(c(=O)[nH]c(=S)n2CCc2ccccc2C)C1	x	-1%	-29%	x	-24%	x
Cc1cn(C2OC(COC(=O)c3ccccc3)C(O)C2O)c(=O)[nH]c1=O (centres undefined)	0	-2%	10%	-6	5%	15
Cc1cccc(NC(=O)CS(=O)(=O)c2cn(CC(=O)N3CCOCC3)c3ccccc23)c1	0	x	0.52µM*	6	2.3µM*	-18
CCc1cccc(CC)c1NC(=O)CN1C2CCCC1CC(NC(=O)Nc1cccc(OC)c1)C2 (centres undefined)	-17	-3%	18µM*	u	u	u
CCCc1cnc2c(c1SCc1cccc(C)c1)c(=O)n(C)c(=O)n2C	0	-1%	16µM*	x	u	x
O=C(NCCC1CCCCN1S(=O)(=O)c1ccccc1)C(=O)Nc1ccccc1F (centres undefined)	-20	1%	18µM*	-26	23µM*	14
CC(Nc1ccc(-c2nc(-c3ccncc3)no2)cc1[N+](=O)[O-])c1ccccc1 (centres undefined)	-17	-1%	-18%	x	-21%	x
COC(=O)CCC[N+](C)(C)C	-9	x	-2%	x	-11%	x
COc1ccc(/C=C2\SC(=O)N(CCNC(=O)C3=COCCO3)C2=O)cc1	0	-3%	1.3µM*	-1	1.3µM*	15
COc1ccc2c3c([nH]c2c1)C1CC2C(CC(O)C(OC)C2C(=O)O)CN1CC3 (centres undefined)	-9	-19%	-16%	0	-11%	9
NNc1nnc2c3cc(F)ccc3n(CCc3ccccc3)c2n1	4	x	u	-20	16µM*	103
COc1ccc(NC(=O)Nc2nccs2)cc1	-5	-2%	13µM*	-7	16µM*	11
CN1CC(=O)N(CC(=O)Nc2cccc(S(=O)(=O)N3CCOCC3)c2)C1=O	8	x	17%	2	-25%	-9
Clc1ccc(-c2nc(N3CCOCC3)nc3ccccc23)cc1	-7	0%	u	-23	u	21
CC(=O)c1ccc([N+](=O)[O-])c(CS(=O)(=O)c2ccc(Cl)cc2)c1	4	1%	-19%	1	9%	-12
O=C(NCCc1c[nH]c2ccccc12)Nc1ccccc1	-2	-3%	-5%	26	u	-26
Cc1cccc(CSC2=NCCN2S(=O)(=O)c2ccc(F)cc2)c1	-20	-3%	16µM*	-11	u	-10
COc1ccc(OC(F)(F)F)cc1CC1(C)C(=O)Nc2ccc(S(=O)(=O)NC3CCCCC3)cc21 (centres undefined)	4	-2%	21µM*	18	u	-22
O=[N+]([O-])c1cc(-c2csc(NCCc3nc4cc(Cl)c(Cl)cc4n3CCCO)n2)ccc1Cl	3	1%	16µM*	5	u	u
SMILES	D3 ag	ClpP mod	TDP1 cell CPT	D3 antag	TDP1 cell noCPT	IL-1B inflam inh
Cc1nn(-c2ccccc2)c(OC(=O)C(C)C)c1Sc1ccccc1	-11	0%	-17%	x	u	x
COc1ccc(CCNC(=O)c2c(C)oc3ncnc(N4CCOCC4)c23)c(OC)c1	4	-1%	3%	x	-11%	x
O=C(CCNc1ccc(F)cc1)c1ccco1	-1	-1%	3.3µM*	-3	7.3µM*	-2
O=C(Cc1ccc(Cl)cc1)NCC(c1cccs1)S(=O)(=O)c1ccc(F)cc1 (centres undefined)	1	0%	u	x	u	x
CC1CC(C)CN(C(=O)Cn2c(SCC(=O)N3CCc4ccccc4C3)nc3ccccc32)C1 (centres undefined)	-4	-3%	u	-25	21µM*	-24
CC(=O)Nc1cccc(NC(=O)CSc2nc(=O)n(CCCN3CCOCC3)c3c2CCC3)c1	-17	28µM*	-13%	-22	3%	-9
COc1ccc(OC(C)C(=O)N(C)Cc2nc(-c3ccc(C)cc3)no2)cc1 (centres undefined)	13	x	u	15	u	53
Cc1cc(C)n(-c2ccc(C(=O)Nc3cccc(S(=O)(=O)N4CCCC4)c3)cc2)n1	8	x	18µM*	0	9.2µM*	1
CC(C)Oc1cccc(C(=O)C2CCCN(C(=O)c3ccccn3)C2)c1 (centres undefined)	3	-9%	21µM*	-2	10µM*	36
CCOC(=O)c1nnn(CC(=O)N2N=C(c3cc(C)ccc3C)CC2c2ccc(OC)cc2)c1C(=O)OCC (centres undefined)	1	-14%	29µM*	9	15µM*	-8
Clc1nc(Nc2ccc(N3CCOCC3)cc2)c2ccccc2n1	-2	x	u	-7	u	-64*
CN1CCN(c2ccc(NC(=O)c3cccc(OCc4ccccc4)c3)cc2)CC1	-12	-4%	23µM*	-14	23µM*	0
O=C(CN1CCN(C2CCCCC2)CC1)c1c[nH]c2ccccc12	-2	0%	-5%	-69*	-27%	1
O=C1CCCC/C1=C/NCc1ccc(F)cc1	-1	-4%	3%	u	-18%	-9
CCOc1ccc(CC(=O)N/N=C/c2cccnc2)cc1	-6	16µM*	-3%	-6	-24%	2
